Results on eight compounds are retold here after PubChem BioAssay (NCI).

This assay can be described thus: NCI Yeast Anticancer Drug Screen. Data for the wt2 strain (AID 169).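 Also: 0% = growth of vehicle-treated yeast cultures.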 The note with it: S. cerevisiae wt2 strain growth inhibition, active compounds read high. The protocol:
Growth inhibition of yeast strains with defined genetic alterations is measured as a screen for potential anti-cancer activity. Selected strains with alterations in DNA damage repair or cell cycle control were exposed to compounds and growth inhibition was measured relative to vehicle treated controls. The strain used in this assay is wt2

Compounds without any hit were thinned out: in the full panel of roughly 79,000, 15% have a hit. Active and inactive are the calls of the source. Rule as the data show it: active = growth inhibition above about 70%; inactive = the rest.

As for `O=C1CSC(/C=C/c2ccccc2)N1c1ccc(-c2ccc(-n3c(-c4ccccc4)nc4ccccc4c3=O)cc2)cc1` (stereo not given), the growth inhibition (at 1.2 µM) is -3% (inactive); the growth inhibition (at 3.7 µM) was -3% (inactive); the growth inhibition (at 11.0 µM) is -4% (inactive); the growth inhibition (at 33.0 µM) was 5% (inactive); the growth inhibition (at 100.0 µM) was 62% (inactive).

Regarding `CCCCCCCCCCCCCC[N+](C)(CC(=O)[O-])Cc1ccccc1` (stereo not given), the growth inhibition is, setting by setting: (at 1.2 µM) -6% (inactive); (at 3.7 µM) 9% (inactive); (at 11.0 µM) 100% (active); (at 33.0 µM) 60% (inactive); (at 100.0 µM) 99% (active).

As to `Cc1c(Cl)ccc2c1S(=O)(=O)c1cccc(Cl)c1-2`, the growth inhibition is, setting by setting: (at 1.2 µM) -10% (inactive); (at 3.7 µM) -9% (inactive); (at 11.0 µM) -12% (inactive); (at 33.0 µM) -12% (inactive); (at 100.0 µM) -25% (inactive).

For the compound `CCCN(CCC)CC(O)c1cc(-c2ccc(Cl)cc2)nc2c(C)c(Cl)ccc12` (stereo not given), the growth inhibition runs as follows: (at 1.2 µM) -3% (inactive); (at 3.7 µM) -7% (inactive); (at 11.0 µM) 99% (active); (at 33.0 µM) 97% (active); (at 100.0 µM) 96% (active).

Take `c1ccc2c(c1)NC(NC1Nc3ccccc3N1)N2`: the growth inhibition was 0% (inactive) (at 1.2 µM); 0% (inactive) (at 3.7 µM); 0% (inactive) (at 11.0 µM); 8% (inactive) (at 33.0 µM); 19% (inactive) (at 100.0 µM).

For the compound `COc1ccc2ccc3ccccc3c2c1C=O`, the growth inhibition is -3% (inactive) (at 1.2 µM); 4% (inactive) (at 3.7 µM); -4% (inactive) (at 11.0 µM); -4% (inactive) (at 33.0 µM); 77% (active) (at 100.0 µM).

Regarding `CCCS(=O)(=O)Nc1ccc(Nc2c3ccccc3nc3ccccc23)c(OC)c1`, the growth inhibition is, setting by setting: (at 1.2 µM) -37% (inactive); (at 3.7 µM) -40% (inactive); (at 11.0 µM) -41% (inactive); (at 33.0 µM) -10% (inactive); (at 100.0 µM) 69% (inactive).

On to `CCN(CC)CCN1C(=O)c2cccc3cc(OC)cc(c23)C1=O`, for which the growth inhibition runs as follows: (at 1.2 µM) -23% (inactive); (at 3.7 µM) -3% (inactive); (at 11.0 µM) -38% (inactive); (at 33.0 µM) -35% (inactive); (at 100.0 µM) 13% (inactive).
